PubChem BioAssay (NCI)
Values joined by “and” are separate entries in the source; they are usually repeats but may differ in a detail not shown here. Identical values can stand only once. Compounds without any hit were thinned out: in the full panel of roughly 79,000, 15% have a hit. Rule as the data show it: active = growth inhibition above about 70%; inactive = the rest. Where a SMILES comes first, the peptide text is derived from it.

Assays:
[1] = NCI Yeast Anticancer Drug Screen. Data for the rad50 strain (AID 155);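 also: 0% = growth of vehicle-only cultures of the same strain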; conditions: S. cerevisiae rad50 strain growth inhibition, hits give high values; at 50.0 µM unless noted
Method in brief: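 Vehicle-treated cultures provide the reference for the growth inhibition reported for compound-exposed, repair-deficient yeast.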

[2] = NCI Yeast Anticancer Drug Screen. Data for the mec2-1 strain (AID 157); conditions: S. cerevisiae mec2-1 strain, hits give high values; at 50.0 µM unless noted
Method in brief: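 Yeast mec2-1 mutant treated with compound. Readout: growth inhibition vs vehicle controls.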

[3] = NCI Yeast Anticancer Drug Screen. Data for the sgs1 mgt1 strain (AID 161);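 also: 0% = growth of cultures given vehicle only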; conditions: S. cerevisiae sgs1 mgt1 strain, hits give high values; at 50.0 µM unless noted
Method in brief: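 Genetically altered yeast, compound exposure, growth inhibition relative to vehicle.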

[4] = NCI Yeast Anticancer Drug Screen. Data for the cln2 rad14 strain (AID 165);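 also: 0% = growth equal to vehicle treated cultures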; conditions: S. cerevisiae cln2 rad14 strain, hits give high values; at 50.0 µM unless noted
Method in brief: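 cln2 rad14 yeast strain; compound exposure; growth inhibition read vs vehicle controls.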

[5] = NCI Yeast Anticancer Drug Screen. Data for the bub3 strain (AID 167); conditions: S. cerevisiae bub3 mutant strain, hits give high values; at 50.0 µM unless noted
Method in brief: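 Mutant yeast screening strain plus compound; vehicle-treated cultures serve as the 0% inhibition reference.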

[6] = NCI Yeast Anticancer Drug Screen. Data for the mlh1 rad18 strain (AID 175); conditions: S. cerevisiae mlh1 rad18 strain growth inhibition, hits give high values; at 50.0 µM unless noted
Method in brief: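 Yeast w/ defined DNA-repair lesions; compound exposure; growth vs vehicle controls → % inhibition.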

Measured: growth inhibition

CC12CCC(=O)C=C1CCCC2=O (centres undefined)
inactive: [1] -7.6% | [2] -12.3% | [3] -11.6% | [4] -14.7% | [5] -7.75% | [6] -3.4%

Cc1ccc(-c2c3ccccc3cc3ccccc23)c(C)c1
inactive: [1] 24.9% | [2] -11.1% | [3] -1.5% | [4] -2.8% | [5] 5.25% | [6] 11.8%

CC1CCCC(CC(=O)O)(CC(=O)O)C1 (centres undefined)
inactive: [1] -14.1% | [2] -33.6% | [3] -5.1% | [4] -29.3% | [5] -4.1% | [6] -21.4%

CC(C)CCOC=O
inactive: [1] 38.1% | [2] 28.4% | [3] 22.8% | [4] 21.6% | [5] 24.9% | [6] 30.5%

N=C(N)SCCCCCSC(=N)N
inactive: [1] 4.05% | [2] -12.2% | [3] -4.9% | [4] -3.15% | [5] -6.35% | [6] 12.8%

O=[N+]([O-])c1cccc(Br)c1
inactive: [1] 25.9% | [2] 22.8% | [3] -10.7% | [4] -52.6% | [5] 3.45% | [6] 5.75%

CCOC(=O)NC(=O)c1cn(CCSCCOC(=O)NCCCCCCNC(=O)OCCSCCn2cc(C(=O)NC(=O)OCC)c(=O)n(C)c2=O)c(=O)n(C)c1=O
inactive: [1] -26% | [2] -10.6% | [3] -29.7% | [4] 7.9% | [5] -0.35% | [6] -18.4%

CCCCOC(=O)NC(=O)c1cn(CCCOC(=O)NCCCCCCNC(=O)OCCCn2cc(C(=O)NC(=O)OCCCC)c(=O)[nH]c2=O)c(=O)[nH]c1=O
inactive: [1] -1.1% | [2] 2.75% | [3] -4.2% | [4] 24.6% | [5] -6.35% | [6] -33.1%

CC(=O)Oc1ccc(N2CC=C(c3ccccc3)CC2)cc1
inactive: [1] -6.7% | [2] -13.5% | [3] -9.75% | [4] -8.35% | [5] -9.45% | [6] -4.45%

CCOc1ccc(F)cc1
inactive: [1] 10.7% | [2] -13.5% | [3] 16.5% | [4] 22.6% | [5] 6.3% | [6] 25.9%

CC1(C)COC(=S)N1
inactive: [1] -3% and -28.6% | [2] 6.85% and -21.8% | [3] 0.5% and -14.8% | [4] 11.4% and -25.3% | [5] 9.55% and -26.9% | [6] 19.1% and -27.2%

CN(Cc1cnc2nc(N)nc(N)c2n1)c1ccc(C(=O)NC(CCC(=O)OCc2c(Cl)cccc2Cl)C(=O)OCc2c(Cl)cccc2Cl)cc1 (centres undefined)
inactive: [1] 17.1% | [2] 9.2% | [3] 28.5% | [4] 36.2% | [5] 22.1% | [6] 24.5%

CC(=O)OCC(OC(C)=O)C(OC(C)=O)C(OC(C)=O)C(OC(C)=O)C(=O)NC1CCc2ccccc2C1 (centres undefined)
inactive: [1] 24.8% | [2] 2.6% | [3] 13.6% | [4] 30.4% | [5] 0.25% | [6] 21.9%

NC1=NCC(CN2CCCCC2)O1 (centres undefined)
inactive: [1] 7.1% | [2] 1.8% | [3] -4.05% | [4] -2.4% | [5] -8.3% | [6] 5.9%

CCCCC(C(=O)O)N(C)C (centres undefined)
inactive: [1] -15.9% | [2] -11.3% | [3] -5.8% | [4] -0.5% | [5] 2.4% | [6] -20.4%

CCN(CC)c1ccc2c(c1)C(=O)c1ccccc1-2
inactive: [1] -6.7% | [2] 27.6% | [3] 14.2% | [4] 15.8% | [5] 38.8% | [6] 30.6%

CC1CC(=O)CC(C)(C)N1 (centres undefined)
inactive: [1] -9.4% | [2] -9% | [3] 3.2% | [4] -2.4% | [5] 5.85% | [6] -7.25%

COC(C)(/C(C)=N/O)c1ccc(-c2ccccc2)cc1 (centres undefined)
inactive: [1] 7.85% | [2] -7.95% | [3] 2.8% | [4] -0.65% | [5] 16.6% | [6] 19.7%

CCOC(=O)c1c(C)[nH]c(C(=O)CCN(C)C)c1C
inactive: [1] 7.35% | [2] 0.2% | [3] 17.4% | [4] -33.9% | [5] 2.1% | [6] 0.65%

CC1=NN(C(=O)Cc2ccccc2)C(=O)/C1=C\c1ccc(O)cc1
inactive: [1] -18.9% | [2] -36.1% | [3] -47.4% | [4] -4.2% | [5] -13.2% | [6] -29.2%

CNC(=O)CNC(=O)C(NC(=O)CNC(=O)C1CCCN1C(=O)C(C)NC(=O)C(NC(C)=O)C(C)C)C(C)C (centres undefined) (Ac-VAPGVG-NHMe; configuration not given here)
inactive: [1] 0.3% | [2] -13.9% | [3] 3.55% | [4] -6.6% | [5] -11.7% | [6] -4.75%

NC(=S)Nc1ccc(-c2ccccc2)cc1
inactive: [1] 17.4% | [2] 25.9% | [3] 49.1% | [4] -1.65% | [5] 22.8% | [6] 40.3%

COCN1C(=N)C(C(=O)OC(C)(C)C)=C2C=C(O)C=CC21C (centres undefined)
inactive: [1] -4.5% | [2] 14.7% | [3] -23.4% | [4] 9.1% | [5] 22.2% | [6] 2.55%

FC(F)(F)c1ccc2nc(NCc3ccccc3)c(-c3ccccc3)nc2c1
inactive: [1] 3.85% | [2] 15.6% | [3] 24.6% | [4] -6.25% | [5] 26.9% | [6] 35.8%

Oc1ccc(Br)cc1/C=N/N1CCN(/N=C/c2cc(Br)ccc2O)CC1
inactive: [1] 22.9% | [2] 6.2% | [3] 35.2% | [4] 14.9% | [5] 1.7% | [6] 25.1%

CC(C)(CN1CCCCC1)C(=O)CC(SCCN)c1ccc(Cl)cc1 (centres undefined)
inactive: [1] 27.8% | [2] 0.65% | [3] 47.3% | [4] 31.2% | [5] 46.9% | [6] 23.8%

CC1=C(C(=O)Nc2ccccc2)C(c2ccccc2Cl)C(C(=O)Nc2ccccc2)=C(C)N1
inactive: [1] 14.8% | [2] -0.35% | [3] -6.25% | [4] 14.4% | [5] -11.7% | [6] 6.65%

OC(Cc1ccc2ccccc2n1)(C(F)(F)F)C(F)(F)F
inactive: [1] -53.8% | [2] -43.6% | [3] -37.4% | [4] -3.85% | [5] -29.9% | [6] -21.8%

CC(=O)OC1c2ccccc2CCCCCCC12OCCO2 (centres undefined)
inactive: [1] -25.1% | [2] -36.4% | [3] -53.2% | [4] 1.8% | [5] -36.3% | [6] -7.25%

CCN(CC)CCOc1ccc(N2C(=O)c3cc(OC)c(OC)cc3C2=O)cc1
inactive: [1] -23.4% | [2] -19% | [3] -14.9% | [4] 5.25% | [5] -32.1% | [6] -34.5%

O=c1cc(C(F)(F)F)[nH]c2ccc(F)cc12
inactive: [1] 1.95% | [2] -10.4% | [3] 6.4% | [4] -27.6% | [5] -27% | [6] 7.55%

COC1CC(OC2CCC3(C)C(CCC45CCC(C6=CC(=O)OC6)C(C)(CCC43)C5=O)C2)OC(C)C1O (centres undefined)
inactive: [1] 22.4% | [2] -11.7% | [3] 2.6% | [4] 17.6% | [5] 12.8% | [6] -17.9%

CC1(c2ccccc2)C(=O)c2ccccc2-c2ccccc21 (centres undefined)
inactive: [1] 63.5% | [2] 48.4% | [3] 63.8% | [4] 3.45% | [5] 24.7% | [6] 24%

CCCCOC/N=C(/N)NC#N
inactive: [1] 10.9% | [2] 2.15% | [3] -5.2% | [4] 28.6% | [5] -4.1% | [6] 17.7%

NC1CCC[C@@H](O)[C@H]1O (some centres undefined)
inactive: [1] -4.9% | [2] 22.9% | [3] 8.7% | [4] -7.1% | [5] 9.6% | [6] -0.55%

Cc1ccc(NC(=O)CCCl)cc1
inactive: [1] 3.4% | [2] -1.55% | [3] 2.05% | [4] -19.1% | [5] -0.5% | [6] -14.3%

CC(C)C(C(N)=O)(C(=O)O)C(C)C
inactive: [1] -4.25% | [2] 4.05% | [3] 4.6% | [4] 5.2% | [5] -5.5% | [6] 6.85%

CC(=O)NC1CCC(CCC2CCCCC2)CC1 (centres undefined)
inactive: [1] 0.55% | [2] 5.3% | [3] 2.45% | [4] 2.25% | [5] -5.9% | [6] -9.75%

O=C(CNc1nncs1)NO
inactive: [1] 15.1% | [2] -8.95% | [3] 0.3% | [4] 1.05% | [5] -1.35% | [6] -1.7%
